Results on twelve molecules are retold here after PubChem BioAssay (NCATS).

Records with an inconclusive call do not appear. Activity calls are given as the source filed them. Calls come from the whole dose curve; as a rule, active = well fitted inhibition curve with a large enough effect; inconclusive = small, poorly fitted or top-dose-only effect; inactive = no such curve, though single readings can be large or run the other way.
% is set by controls: 0 for no effect and ±100 for the full control effect; potency is the fitted concentration of half-maximal effect.

The subject of the test is Zika virus NS2B-NS3 protease (unlinked complex). Description: Primary screen GU Rhodamine qHTS for Zika virus inhibitors: Unlinked NS2B-NS3 protease assay (AID 1347159). Note: nearly all actives have a fitted effect of over 60% in size. Particulars: Recombinant ZIKV NS2B-NS3 protease, Rhodamine110 substrate fluorescence; series mostly up to 107 µM; activity change, negative = inhibition: at the top concentration. Summed up:
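Percent inhibition came from the 15-min rise in Rhodamine110 fluorescence (1.5 microM substrate, ~15% conversion), normalized to no-inhibitor and no-enzyme wells and Hill-fitted. Unlinked protease, 25 nM, pH 8.0 Tris buffer; compounds up to 114 microM, 15-min preincubation.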
(qHTS replaces the single test concentration by a dilution series.)
With `C[C@@H](N[C@H]1CCCC[C@@H]1NC(=O)c1ccc(Cl)cc1)c1cccc2ccccc12`, the “activity change, negative = inhibition” value was 30.4% (inactive). With `Cc1c(Cl)cccc1S(=O)(=O)Nc1nc(NCCc2ccccc2)nc2c1CN(Cc1ccccc1)CC2`, the Potency is 7.94 µM (active).

For `N[C@@H]1c2cccnc2[C@H](OC(=O)N2CCC(n3c(=O)[nH]c4ncccc43)CC2)CC[C@H]1c1cccc(F)c1F`, the “activity change, negative = inhibition” value is -15.7% (inactive).

Take `CCC(C)C(=O)OC1C(C)C2(O)C(C=C(CO)CC3(O)C(=O)C(C)=CC32)C2C(C)(C)C12OC(=O)C(C)C` (configuration not stated): the “activity change, negative = inhibition” value is -9.5% [at 57.1 µM] (inactive). On to `CC1(C)CCC(C)(C)c2cc(C#Cc3ccc(C(=O)O)cc3)ccc21`, for which the Potency is 1.58 µM (active).

`CCC[C@@]1(CCc2ccccc2)CC(O)=C([C@H](CC)c2cccc(NS(=O)(=O)c3ccc(C(F)(F)F)cn3)c2)C(=O)O1`: the Potency is 8.91 µM (active). `O=C(Nc1ccccc1)c1ccc(Nc2nnc(-c3ccc(O)cc3)c3ccccc23)cc1`: the Potency was 14.1 µM (active). Still for that read-out and setting: under `CC12CCC3C1C(c1c(cc(O)c(C(=O)c4ccccc4)c1O)O2)C3(C)C` (configuration not stated) stands 8.91 µM (active); under `CCCCOC(=O)NS(=O)(=O)c1sc(CC(C)C)cc1-c1ccc(Cn2ccnc2)cc1`, 31.6 µM (active). Turning to `O=C(N[C@H](Cc1cscn1)C(=O)N[C@@H](CC1CCCCC1)[C@@H](O)[C@@H](O)C1CC1)c1nc2ccccc2[nH]1`, the “activity change, negative = inhibition” value is 9.52% (inactive). `Cc1sc2c(c1C)C(c1ccc(Cl)cc1)=N[C@@H](CC(=O)Nc1ccc(OCCOCCOCCOCCNc3cccc4c3C(=O)N(C3CCC(=O)NC3=O)C4=O)cc1)c1nnc(C)n1-2` (some centres not stated): the “activity change, negative = inhibition” value was 0% [at 57.1 µM] (inactive).

On to `C=C1/C(=C/C=C2\CCC[C@]3(C)[C@@H]([C@H](C)/C=C/[C@H](O)C4CC4)CC[C@@H]23)C[C@@H](O)C[C@@H]1O`, for which the Potency was 50.1 µM (active).
